{"source": "PubChem BioAssay (Tox21)", "note": "Records with an inconclusive call do not appear. Entries that show only a call come without a potency. Calls of active or inactive are those of the source. Calls follow the shape of the full dose curve.", "data": [{"assay": "qHTS assay for small molecule disruptors of the mitochondrial membrane potential - cell viability (AID 720634);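 also: human HepG2 liver cancer cells; nearly all actives have a fitted effect of over 20% in size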", "conditions": "HepG2 viability, ATP luminescence (CellTiter-Glo), 1 h; series mostly up to 83.2 µM", "excerpt": "U.S. Tox21 Program National Center for Advancing Translational Sciences [NCATS] NIH Chemical Genomics Center [NCGC] U.S. Environmental Protection Agency [EPA] National Institutes of Environmental Health Sciences [NIEHS] National Toxicology Program [NTP] U.S. Food and Drug Administration [FDA] Tox21 Assay Overview: Mitochondrial membrane potential (MMP), one of the parameters for mitochondrial function, is generated by mitochondrial electron transport chain that creates an electrochemical gradient by a series of redox reactions. This gradient drives the synthesis of ATP, a crucial molecule for various cellular processes. Measuring MMP in living cells is commonly used to assess the effect of chemicals on mitochondrial function; decreases in MMP can be detected using lipophilic cationic fluorescent dyes. […] The dye accumulates in the mitochondria of healthy cells as aggregates, with red fluorescence. The mitochondrial potential decreases and the dye could not accumulate in the mitochondria and remains in the cytoplasm in monomers, with green fluorescence. In addition to the mitochondrial potential assay, these cells were also used to test the cytotoxicity by determining the cell viability in the culture based on the quantitation of ATP present. The cytotoxicity was measured in the same assay well of MMP assay.\nTox21 Assay Protocol Summary: 2,000 HepG2 cells in 5 uL/well were dispensed into black, clear-bottom 1536-well plates using a Multidrop Combi (Thermo Scientific) dispenser. The assay plates were incubated for an overnight at 37 C to allow cells to attach to the wells, followed by the transfer of 23 nL compound or DMSO vehicle by a pin tool (Kalypsys). The plates were incubated for 1 hr at 37 C and 5% CO2, followed by the addition of 5 uL of 2X m-MPI dye into each well using Flying Reagent Dispenser (Aurora Discovery) and then CellTiter-Glo reagent was added at 4 uL/well and incubated 30 min at room temperature. Then luminescence intensity was quantified on a ViewLux CCD-based plate reader.", "values": [{"smiles": "CCN1C[C@]2(COC)[C@H](O)C[C@H](OC)[C@@]34[C@@H]5C[C@@]6(O)[C@H](OC(=O)c7ccccc7)[C@@H]5[C@@](OC(C)=O)([C@@H]([C@H](OC)[C@H]23)[C@@H]14)[C@@H](O)[C@@H]6OC", "Potency": "inactive"}, {"smiles": "CCCCc1ccc(C(=O)O)nc1", "Potency": "inactive"}, {"smiles": "CCC1C(C)=NN=C(c2ccc(OC)c(OC)c2)c2cc(OC)c(OC)cc21", "note": "(stereo not given)", "Potency": "inactive"}, {"smiles": "C[C@]12C[C@H]3S[C@H]3C[C@@H]1CC[C@@H]1[C@@H]2CC[C@]2(C)[C@@H](O)CC[C@@H]12", "Potency": "inactive"}, {"smiles": "Cc1ccccc1-n1c(CF)nc2ccc(N)cc2c1=O", "Potency": "inactive"}, {"smiles": "C[C@]12CC[C@H]3[C@@H](CCC4=C(Cl)C(=O)CC[C@@]43C)[C@@H]1CC[C@@H]2O", "Potency": "inactive"}, {"smiles": "CCCC(=O)OC(C(Cl)(Cl)Cl)P(=O)(OC)OC", "note": "(stereo not given)", "Potency": "inactive"}, {"smiles": "CNC1(c2ccccc2Cl)CCCCC1=O", "note": "(stereo not given)", "Potency": "inactive"}, {"smiles": "C=C[C@H]1CN2CC[C@H]1C[C@@H]2[C@@H](O)c1ccnc2ccccc12", "Potency": "inactive"}, {"smiles": "COC([CH2][Hg])CNC(=O)c1ccccc1OCC(=O)O", "note": "(stereo not given)", "Potency": "inactive"}, {"smiles": "CC(N)Cc1ccc(O)cc1", "note": "(stereo not given)", "Potency": "inactive"}, {"smiles": "CN(C)CCCCCCN(C)C", "note": "(tested in a mixture with another compound)", "Potency": "inactive"}, {"smiles": "CC(C)C[C@H]1C(=O)N2CCC[C@H]2[C@]2(O)O[C@](NC(=O)[C@@H]3C[C@@H]4c5cccc6[nH]cc(c56)C[C@H]4N(C)C3)(C(C)C)C(=O)N12", "Potency": "inactive"}, {"smiles": "CCC1(c2ccccc2)C(=O)NC(=O)N(C)C1=O", "note": "(stereo not given)", "Potency": "inactive"}, {"smiles": "O=C1CN(O)C(c2ccccc2)=c2cc(Cl)ccc2=N1", "Potency": "inactive"}, {"smiles": "CC(=O)[C@H]1CC[C@H]2[C@@H]3CC[C@@H]4C[C@H](O)CC[C@]4(C)[C@H]3CC[C@]12C", "Potency": "inactive"}, {"smiles": "CC1(C)S[C@@H]2[C@H](N)C(=O)N2[C@H]1C(=O)O", "Potency": "inactive"}, {"smiles": "CC(N)Cc1ccc2c(c1)OCO2", "note": "(stereo not given)", "Potency": "inactive"}, {"smiles": "CCCCCCC(=O)O[C@H]1CC[C@H]2[C@@H]3CC[C@H]4CC(=O)C=C(C)[C@]4(C)[C@H]3CC[C@]12C", "Potency": "inactive"}, {"smiles": "O=C(C[C@@H]1NCCC[C@H]1O)Cn1cnc2cc(Br)c(Cl)cc2c1=O", "Potency": "inactive"}, {"smiles": "CC(C)(O)[C@@H]1[C@H]2OC(=O)[C@@H]1[C@]1(O)C[C@H]3O[C@]34C(=O)O[C@H]2[C@]14C", "Potency": "inactive"}, {"smiles": "CN[C@]1(c2ccccc2Cl)CCCCC1=O", "Potency": "inactive"}, {"smiles": "COc1ccc2c3c1O[C@H]1C(=O)CC[C@H]4[C@@H](C2)N(C)CC[C@]314", "Potency": "inactive"}, {"smiles": "C[C@@H]1[C@H](O)[C@@H](C)/C=C/C=C/CC/C=C/C=C/C=C/C=C/[C@H](O[C@H]2O[C@@H](C)[C@H](O)[C@@H](N)[C@H]2O)CC2O[C@](O)(C[C@@H](O)[C@H](O)CC[C@@H](O)C[C@@H](O)C[C@@H](O)CC(=O)O[C@H]1C)C[C@H](O)[C@H]2C(=O)O", "Potency": "inactive"}, {"smiles": "C[N+]1([O-])[C@@H]2CC[C@H]1CC(OC(=O)C(CO)c1ccccc1)C2", "note": "(stereo not given in full)", "Potency": "inactive"}, {"smiles": "C[N+]1([O-])[C@@H]2CC(OC(=O)[C@H](CO)c3ccccc3)C[C@H]1[C@@H]1O[C@@H]12", "note": "(stereo not given in full)", "Potency": "inactive"}, {"smiles": "C[C@@H](CO)NC(=O)[C@@H]1C=C2c3cccc4[nH]cc(c34)C[C@H]2N(C)C1", "Potency": "inactive"}, {"smiles": "CCC1(CC)C(=O)NC(=O)N(C)C1=O", "Potency": "inactive"}, {"smiles": "C1CN(P2(N3CC3)=NP(N3CC3)(N3CC3)=NP(N3CC3)(N3CC3)=N2)CCO1", "note": "(stereo not given)", "Potency": "inactive"}, {"smiles": "NCC[C@H](O)C(=O)N[C@@H]1C[C@H](N)[C@@H](O[C@H]2O[C@H](CN)[C@@H](O)[C@H](O)[C@H]2N)[C@H](O[C@@H]2O[C@H](CO)[C@@H](O)[C@H]2O)[C@H]1O", "Potency": "inactive"}, {"smiles": "C[C@]12CC[C@H]3[C@@H](CCC4=CC(=O)CC[C@@]43C)[C@@H]1CC[C@H]2O", "Potency": "inactive"}, {"smiles": "CC(C)[C@H]1C(=O)N2CCC[C@H]2[C@]2(O)O[C@](NC(=O)[C@@H]3C[C@@H]4c5cccc6[nH]cc(c56)C[C@H]4N(C)C3)(C(C)C)C(=O)N12", "Potency": "inactive"}, {"smiles": "COc1ccc(OC)c([C@@H](O)[C@H](C)N)c1", "Potency": "inactive"}, {"smiles": "[2H]C([2H])([2H])[C@H](N)Cc1ccccc1", "Potency": "inactive"}, {"smiles": "C[C@]12C=CC(=O)C=C1CC[C@@H]1[C@@H]2CC[C@]2(C)OC(=O)CC[C@@H]12", "Potency": "inactive"}, {"smiles": "O=C1C(I)=CC(=C(c2cc(I)c(O)c(I)c2)c2ccccc2C(=O)O)C=C1I", "Potency": "inactive"}, {"smiles": "CCC(=O)O[C@]1(c2ccccc2)CCN(C)C[C@H]1C", "Potency": "inactive"}, {"smiles": "C[C@H]1[C@H]2Cc3ccc(O)cc3[C@]1(C)CCN2CCc1ccccc1", "Potency": "inactive"}, {"smiles": "C[C@@H](Cc1ccccc1)NCCC(c1ccccc1)c1ccccc1", "Potency": "inactive"}, {"smiles": "C=CCN1CC[C@]23c4c5ccc(O)c4O[C@H]2[C@@H](O)C=C[C@H]3[C@H]1C5", "Potency": "inactive"}]}]}
